Inconclusive results are not listed. Activity calls are given as the source filed them. Rule for the calls: active = hit-call score of the fitted dose curve at least 0.9, where 1 is the maximum; inconclusive = response in the unintended direction; inactive = score below 0.9.
Legend:
[1] = molecular target: Cellular tumor antigen p53 (Homo sapiens) (UniProt P04637); assay: TOX21_p53_BLA_p2_ratio: Tox21 HCT-116 p53 Agonism Beta-lactamase Assay, Ratio, Phase 2 (AID 2283592)
Outline: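 Human colon HCT116 cells with an inducible p53 beta-lactamase reporter are exposed to test chemicals for 16 h at 37C. Reporter induction is read as the 460/530 nm emission ratio after CCF4-AM loading, normalized to DMSO.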

[2] = TOX21_p53_BLA_p4_viability: Viability Assessment in the Tox21 HCT-116 p53 Agonism Beta-lactamase Assay, Phase 4 (AID 2283597);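 note: hits lower the luminescence signal meaning cytotoxicity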
Outline: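 Luminescent ATP readout (CellTiter-Glo, 30 min, room temperature) in the same wells as the p53 bla ratio. HCT116 cells were treated for 16 h at 37C with DMSO-dissolved compounds.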

[3] = molecular target: Cellular tumor antigen p53 (Homo sapiens) (UniProt P04637); assay: TOX21_p53_BLA_p5_ratio: Tox21 HCT-116 p53 Agonism Beta-lactamase Assay, Ratio, Phase 5 (AID 2283599)
Outline: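 HCT-116 p53-bla cells (4000/well) plated 5 h, dosed with compound (217-fold DMSO dilution) for 16 h at 37 C; CCF4-AM substrate 2 h at room temperature. Activity is the 460/530 nm emission ratio (405 nm excitation), fitted in gain-of-signal direction versus DMSO.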

[4] = molecular target: Cellular tumor antigen p53 (Homo sapiens) (UniProt P04637); assay: TOX21_p53_BLA_p4_ratio: Tox21 HCT-116 p53 Agonism Beta-lactamase Assay, Ratio, Phase 4 (AID 2283601)
Outline: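 HCT-116 p53 beta-lactamase reporter cells (4000/well) preincubated 5 h, then compound (217-fold dilution of DMSO stock) for 16 h at 37C. CCF4-AM substrate added 2 h at room temperature; 460/530 nm emission ratio fitted upward versus DMSO.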

[5] = TOX21_p53_BLA_p5_viability: Viability Assessment in the Tox21 HCT-116 p53 Agonism Beta-lactamase Assay, Phase 5 (AID 2283600)
Outline: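 Seeded cells (4000/well) settle 5 h before compound addition. Plates then incubate 16 h at 37C, receive FRET substrate for 2 h, and finally CellTiter-Glo, with luminescence measured after a 30 min room-temperature incubation.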

Measured: outcome

Cellular tumor antigen p53 (Homo sapiens), sequence (P04637 whole entry, looked up): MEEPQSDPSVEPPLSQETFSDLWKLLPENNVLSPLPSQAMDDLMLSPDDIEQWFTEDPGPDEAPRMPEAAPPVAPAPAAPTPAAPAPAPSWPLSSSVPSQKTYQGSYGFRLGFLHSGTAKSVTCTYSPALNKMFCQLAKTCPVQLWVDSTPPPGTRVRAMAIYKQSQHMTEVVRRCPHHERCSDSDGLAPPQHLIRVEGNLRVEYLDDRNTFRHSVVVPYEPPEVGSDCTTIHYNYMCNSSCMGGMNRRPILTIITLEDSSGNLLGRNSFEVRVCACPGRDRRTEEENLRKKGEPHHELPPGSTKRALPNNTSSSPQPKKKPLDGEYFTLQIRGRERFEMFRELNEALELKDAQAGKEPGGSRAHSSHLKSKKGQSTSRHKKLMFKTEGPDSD

Nc1c2c(nc3ccccc13)CCCC2O (centres undefined)
not listed: [5]
inactive: all other assays above

CCN(CC)CCOC(=O)C1(c2ccccc2)CCCC1
not listed: [5]
inactive: all other assays above

CC(C)CCC[C@@H](C)[C@H]1CC[C@H]2[C@@H]3CC[C@@H]4C[C@H](O)CC[C@]4(C)[C@H]3CC[C@]12C
not listed: [3]
inactive: all other assays above

COc1ccc(C=NNC(=O)c2ccncc2)c(C(=O)O)c1OC
not listed: [5]
inactive: all other assays above

CCCCCCCCCCCCCCCCCl
not listed: [4]
inactive: all other assays above

COc1cc(S(C)=O)ccc1-c1nc2ncccc2[nH]1 (centres undefined)
inactive: all assays above

NS(=O)(=O)c1ccc(C(=O)O)cc1
inactive: all assays above

NC(=O)c1cn(Cc2c(F)cccc2F)nn1
not listed: [3]
inactive: all other assays above

From PubChem BioAssay (EPA / NIEHS)
